Reference: PubChem BioAssay AID1159580 (chemical genetic matrix, 2015)
Several values for one entry are separate records, joined by “and”; a condition that tells them apart may be missing. Identical values can stand only once. Screen size: about 5,500 compounds; about 2,000 (36%) were called active. Roughly 18% stayed inconclusive and do not appear here. No stated cut-off is given here; in the data, active means normalized growth mostly below about 0.91 (no sharp cut-off); inconclusive means no clear call, values can overlap the other calls; inactive means mostly above about 0.92. Some of the results follow.

Test: chemical genetic growth profiling, strain panel (AID 1159580);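 further: tested at 20 µM; growth read once vehicle control cultures reached saturation at 30 °C; 1 = growth at the plate median or of vehicle wells; lower values mean less growth of the strain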
Conditions: S. cerevisiae deletion strains, growth OD

Measured: normalized growth

c1ccc2c(CC3=NCCN3)cccc2c1
inactive: locus YAL013W, strain DEP1, active compounds read low 1.01 | locus YAL021C, strain ccr4, active compounds read low 0.944 | locus YAL026C, strain drs2, active compounds read low 0.982 | locus YAL030W, strain snc1, active compounds read low 0.986 | locus YBL061C, strain skt5, active compounds read low 0.985 | locus YBR009C, strain hhf1, active compounds read low 0.987 | locus YBR021W, strain FUR4, active compounds read low 0.999 | locus YBR023C, strain chs3, active compounds read low 0.984 | locus YBR171W, strain sec66, active compounds read low 0.976 | locus YBR229C, strain ROT2, active compounds read low 1.01 | locus YBR231C, strain swc5, active compounds read low 0.985 | locus YBR279W, strain paf1, active compounds read low 0.99 | locus YCL011C, strain gbp2, active compounds read low 0.97 | locus YCL016C, strain dcc1, active compounds read low 0.996 | locus YCL029C, strain bik1, active compounds read low 1.03 | locus YCL061C, strain MRC1, active compounds read low 0.981 | locus YCL069W, strain vba3, active compounds read low 0.955 | locus YCR088W, strain abp1, active compounds read low 0.98 | locus YDL005C, strain med2, active compounds read low 0.962 | locus YDL035C, strain GPR1, active compounds read low 1.01 | locus YDL040C, strain nat1, active compounds read low 0.971 | locus YDL074C, strain BRE1, active compounds read low 1.01 | locus YDL101C, strain DUN1, active compounds read low 1.01 | locus YDL134C, strain PPH21, active compounds read low 1.01 | locus YDL185W, strain tfp1, active compounds read low 1.01 | locus YDL192W, strain arf1, active compounds read low 1.02 | locus YDR001C, strain nth1, active compounds read low 0.99 | locus YDR069C, strain doa4, active compounds read low 0.947 | locus YDR101C, strain arx1, active compounds read low 1.02 | locus YDR137W, strain rgp1, active compounds read low 0.985 | locus YDR150W, strain NUM1, active compounds read low 1.01 | locus YDR159W, strain sac3, active compounds read low 0.958 | locus YDR162C, strain NBP2, active compounds read low 1 | locus YDR195W, strain ref2 0.96 | locus YDR297W, strain sur2, active compounds read low 0.975 | locus YDR318W, strain mcm21, active compounds read low 1.02 | locus YDR334W, strain swr1, active compounds read low 0.958 | locus YDR335W, strain msn5, active compounds read low 0.981 | locus YDR388W, active compounds read low 1.02 | locus YDR392W, strain spt3, active compounds read low 0.863 | locus YDR502C, strain sam2, active compounds read low 1.02 | locus YEL003W, strain gim4, active compounds read low 0.945 | locus YEL037C, strain rad23, active compounds read low 0.964 | locus YEL061C, strain CIN8 (second series), active compounds read low 0.965 | locus YEL061C, strain CIN8, active compounds read low 1.01 | locus YER015W, strain faa2, active compounds read low 0.959 | locus YER016W, strain bim1, active compounds read low 0.979 | locus YER110C, active compounds read low 1.02 | locus YER111C, strain swi4, active compounds read low 0.968 | locus YER155C, strain BEM2 (second series), active compounds read low 0.98 | locus YER155C, strain BEM2, active compounds read low 1 | locus YER167W, strain BCK2, active compounds read low 1.02 | locus YFR010W, strain ubp6, active compounds read low 0.96 | locus YGL078C, strain dbp3, active compounds read low 1.02 | locus YGL086W, strain mad1, active compounds read low 1.01 | locus YGL167C, strain pmr1, active compounds read low 0.98 | locus YGL173C, strain kem1, active compounds read low 0.976 | locus YGL227W, strain vid30, active compounds read low 0.975 | locus YGL240W, strain doc1, active compounds read low 0.98 | locus YGL248W, strain PDE1, active compounds read low 1.01 | locus YGL253W, strain hxk2, active compounds read low 0.98 | locus YGR078C, strain PAC10, active compounds read low 1.01 | locus YGR135W, strain pre9, active compounds read low 1.02 | locus YGR229C, strain SMI1, active compounds read low 1.01 | locus YGR252W, strain gcn5, active compounds read low 0.984 | locus YHR013C, strain ard1, active compounds read low 0.901 | locus YHR027C, strain rpn1, active compounds read low 0.972 | locus YHR030C, strain SLT2, active compounds read low 1.01 and 0.973 | locus YHR079C, strain IRE1 (second series), active compounds read low 1.02 | locus YHR079C, strain IRE1, active compounds read low 0.961 | locus YHR094C, strain hxt1, active compounds read low 1.01 | locus YHR129C, strain ARP1, active compounds read low 1 | locus YHR142W, strain chs7, active compounds read low 0.978 | locus YHR200W, strain rpn10, active compounds read low 1.02 | locus YIL066C, strain RNR3, active compounds read low 1.01 | locus YIL073C, strain SPO22, active compounds read low 1.06 | locus YIL125W, strain kgd1, active compounds read low 1.01 | locus YIR030C, strain dcg1, active compounds read low 1.03 | locus YJL092W, strain hpr5, active compounds read low 0.968 | locus YJL095W, strain BCK1 (second series), active compounds read low 0.987 | locus YJL095W, strain BCK1, active compounds read low 1.01 and 1 | locus YJL115W, strain asf1, active compounds read low 0.976 | locus YJL129C, strain trk1, active compounds read low 0.921 | locus YJL134W, strain LCB3, active compounds read low 1.01 | locus YJL154C, strain vps35, active compounds read low 0.972 | locus YJL164C, strain tpk1, active compounds read low 0.978 | locus YJL166W, strain qcr8, active compounds read low 0.968 | locus YJL168C, strain set2, active compounds read low 1.02 | locus YJL187C, strain SWE1 (second series), active compounds read low 1.01 | locus YJL187C, strain SWE1, active compounds read low 0.976 | locus YJR043C, strain POL32, active compounds read low 1.01 | locus YJR066W, strain TOR1, active compounds read low 0.928
